According to PubChem BioAssay (NCATS):
“And” between values parts separate entries of the source, which are not always exact repeats. Identical values can stand only once. Records with an inconclusive call do not appear. Where a call stands in place of a potency, no number is given. The source made the active and inactive calls. Unless noted, calls follow the shape of the full dose curve.

Experiments:
[1] = qHTS for Inhibitors of the Functional Ribonucleoprotein Complex (vRNP) of Lassa (LASV) Arenavirus: LASV Primary Screen - GLuc reporter signal (AID 1347082; calls by dose curve; tested in HEK293 reporter line; also: nearly all actives have a fitted effect of over 60% in size; also: potency is read from the fitted curve at half-maximal effect)
[2] = qHTS for Inhibitors of the Functional Ribonucleoprotein Complex (vRNP) of Lassa (LASV) Arenavirus: Viability assay - alamar blue signal for LASV Primary Screen (AID 1347083; calls by dose curve; tested in HEK293 reporter line; also: nearly all actives have a fitted effect of over 80% in size; also: potency is read from the fitted curve at half-maximal effect)
[3] = qHTS for Inhibitors of the Functional Ribonucleoprotein Complex (vRNP) of Lymphocytic Choriomeningitis Arenaviruses (LCMV): Viability assay - alamar blue signal for LCMV Primary Screen (AID 1347085; calls by dose curve; tested in HEK293 reporter line; also: nearly all actives have a fitted effect of over 80% in size; also: potency is read from the fitted curve at half-maximal effect)
[4] = biological target: Nucleoprotein (Lymphocytic choriomeningitis virus (strain Armstrong)) (UniProt P09992); experiment: qHTS for Inhibitors of the Functional Ribonucleoprotein Complex (vRNP) of Lymphocytic Choriomeningitis Arenaviruses (LCMV): LCMV Primary Screen - GLuc reporter signal (AID 1347086); also: nearly all actives have a fitted effect of over 70% in size; also: potency is read from the fitted curve at half-maximal effect
[5] = Cytotoxicity counterscreen for inhibitors of SARS-CoV-2 cell entry (AID 1645845); also: nearly all actives have a fitted effect of over 50% in size
Method in brief: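 Counterscreen run in the same HEK293-ACE2 line as the pseudotyped-particle entry assay, without particles. Viability after 48 h at 37 C was read as ATP luminescence, scaled between cell-containing and cell-free wells.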

[6] = qHTS Assay for Identification of Small Molecule Antagonists for Thrombopoietin (TPO) Signaling Pathway (AID 918; active = well fitted curve in the direction sought with a large enough effect; an effect the other way counts as inactive or inconclusive; also: potency is read from the fitted curve at half-maximal effect; nearly all actives have a fitted effect of over 60% in size); conditions: TPO-dependent cell signaling reporter, antagonist mode
Method in brief: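 Antagonist mode at EC50 TPO (26 pM) in IL-3-free medium; murine Ba/F3 cells with human TPO receptor and GPIIb-promoter luciferase, 24 hrs at 37 C before luminescent detection.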

[7] = biological target: Alpha-galactosidase (Coffea arabica) (UniProt Q42656); experiment: Counterscreen for Glucocerebrosidase Inhibitors: qHTS Assay for Coffee Bean alpha-Galactosidase at pH 4.5 (AID 957; active = well fitted curve in the direction sought with a large enough effect; an effect the other way counts as inactive or inconclusive)
Method in brief: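 Quantitative HTS of compounds (0.7 nM to 77 uM) against coffee bean alpha-galactosidase at pH 4.5, measuring 4-methylumbelliferone fluorescence released from 80 uM substrate.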

[8] = biological target: Alpha-galactosidase (Coffea arabica) (UniProt Q42656); experiment: Counterscreen for Glucocerebrosidase Inhibitors: qHTS Assay for Coffee Bean alpha-Galactosidase at pH 5.9 (AID 998; active = well fitted curve in the direction sought with a large enough effect; an effect the other way counts as inactive or inconclusive)
Method in brief: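 Enzyme 2 nM + cpd (0.7 nM–77 uM titration) + 4-MU-alpha-Gal 80 uM, pH 5.9 citrate/Tween-20, RT 20 min, NaOH/glycine stop pH 10, fluor 365/440. Normalized to no-enzyme and full-activity controls; Hill-fit AC50.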

[9] = qHTS Assay for Lipid Storage Modulators (AID 1519); conditions: Drosophila S3 cells, BODIPY lipid droplet/cell ratio, laser cytometry, cells loaded with oleic acid
Method in brief: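 Cells seeded at 5,000 per well were treated with compounds over a concentration series and loaded with oleic acid (400 uM, as added). Lipid droplet fluorescence (488 nm excitation, 500-530 nm channel) was read by laser-scanning cytometry and normalized to 20 uM Triacsin C.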

[10] = qHTS for differential inhibitors of proliferation of Plasmodium falciparum line D10 (AID 1877; active = well fitted curve in the direction sought with a large enough effect; an effect the other way counts as inactive or inconclusive;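 also: potency is read from the fitted curve at half-maximal effect; parasites grown with compound for 72 h before DNA staining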)
[11] = qHTS for differential inhibitors of proliferation of Plasmodium falciparum line W2 (AID 1883; active = well fitted curve in the direction sought with a large enough effect; an effect the other way counts as inactive or inconclusive;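 also: potency is read from the fitted curve at half-maximal effect; parasites grown with compound for 72 h before lysis and staining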); conditions: Potency: Plasmodium falciparum W2 proliferation inhibition
[12] = biological target: RecQ-like DNA helicase BLM (Homo sapiens) (UniProt P54132); experiment: qHTS Validation Assay for Inhibitors of Bloom's syndrome helicase (BLM) (AID 2364; active = well fitted curve in the direction sought with a large enough effect; an effect the other way counts as inactive or inconclusive)
Method in brief: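 50 nM BLM preincubated 15 min at room temperature with compound in pH 8.0 Tris buffer containing 2.5 ug/ml poly(dI-dC); started with 200 nM TAMRA/BHQ-2 forked duplex and 2 mM ATP (final). Unwinding read as TAMRA fluorescence increase, two reads 2 h apart.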

[13] = Cytometric Cell-Based qHTS for Inhibitors of the mTORC1 Signaling Pathway in MEF (Tsc2-/-, p53-/-) Cells (AID 2660; active = well fitted curve in the direction sought with a large enough effect; an effect the other way counts as inactive or inconclusive;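 also: Tsc2 and p53 null MEFs carrying empty vector with compound for 24 h; percent of cells above a phospho-rpS6 to PI ratio cutoff in each well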)
Method in brief: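 Percent of cells positive for normalized phospho-S6 staining is reported, with the cutoff set from rapamycin (7.5 nM) versus DMSO wells. Tsc2-/-, p53-/- MEFs received compound for 24 hrs.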

[14] = Validation screen for small molecules that induce DNA re-replication in MCF 10A normal breast cells (AID 463097; active = well fitted curve in the direction sought with a large enough effect; an effect the other way counts as inactive or inconclusive; also: nearly all actives have a fitted effect of over 60% in size)
Method in brief: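 MCF 10A cells exposed to compound 48 hr at 37 C, 5% CO2, then Hoechst-stained 40 min. Laser-scanning imaging of nuclear DNA content (405 nm ex, 500-530 nm em); re-replication scored as rise in nuclei with elevated fluorescence intensity.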

[15] = biological target: Chromobox protein homolog 1 (Homo sapiens) (UniProt P83916); experiment: qHTS Validation Assay for Inhibitors of HP1-beta Chromodomain Interactions with Methylated Histone Tails (AID 488953; active = well fitted curve in the direction sought with a large enough effect; an effect the other way counts as inactive or inconclusive;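 also: loss of AlphaScreen luminescence from HP1-beta binding biotinylated H3K9me3 peptide; nearly all actives have a fitted effect of over 50% in size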)
Method in brief: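 Compounds pinned into a preassembled complex of HP1-beta and trimethyl-K9 histone H3(1-18) biotin peptide (50 nM each; PBS pH 7.4, 0.01% Tween-20). After 30 min, bead-based AlphaScreen detection followed.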

[16] = biological target: D(1A) dopamine receptor (Homo sapiens) (UniProt P21728); experiment: HTS Assay for Allosteric Agonists of the Human D1 Dopamine Receptor: Primary Screen for Agonists (AID 488981; active = well fitted curve in the direction sought with a large enough effect; an effect the other way counts as inactive or inconclusive)
Method in brief: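 Tetracycline-induced HEK293 Trex D1 cells with forced coupling to calcium, loaded with no-wash calcium dye; kinetic fluorescence read 180 s after compound addition for agonism, then a further 180 s after an EC20 dopamine challenge for potentiation.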

[17] = Inducers of the Endoplasmic Reticulum Stress Response (ERSR) in human glioma: Validation (AID 504836; active = well fitted curve in the direction sought with a large enough effect; an effect the other way counts as inactive or inconclusive)
Method in brief: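 Stably transfected U87-MG glioma cells carrying a GRP78-based luciferase sensor; 16 h compound incubation. Luminescence end-point read 10 min after Bright-Glo addition at room temperature.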

[18] = qHTS for Inhibitors of ATXN expression: Validation (AID 588378; active = well fitted curve in the direction sought with a large enough effect; an effect the other way counts as inactive or inconclusive; also: potency is read from the fitted curve at half-maximal effect; nearly all actives have a fitted effect of over 75% in size)
Method in brief: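 HEK293 cells carrying ATXN2-firefly luciferase reporter, treated with compound 24 h at 37 °C. Viability read first by CellTiter-Fluor (405/525 nm), then reporter expression by Bright-Glo luminescence; controls were a known ATXN2 expression inhibitor and a luciferase inhibitor.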

[19] = biological target: Arylsulfatase A (Homo sapiens) (UniProt P15289); experiment: qHTS screen for enhancers of Arylsulfatase A (ASA1): LOPAC Validation Assay (AID 720538; active = well fitted curve in the direction sought with a large enough effect; an effect the other way counts as inactive or inconclusive)
Method in brief: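 SV40-transformed fibroblasts from an MLD patient (ASA-I179S) were treated with compound for 48 h at 37 C. They were then lysed with 0.5 mM pNCS substrate (final) for 14 h at room temperature and stopped with NaOH; signal read by fluorescence (Ex 525/Em 598 nm), with increase denoting enhanced activity.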

[20] = Confirmatory qHTS to identify inhibitors of SARS-CoV-2 cell entry (AID 1645844); also: potency is read from the fitted curve at half-maximal effect; nearly all actives have a fitted effect of over 45% in size
Method in brief: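 HEK293-ACE2, overnight seeding; cpd 1 h, 37C/5% CO2; + SARS-CoV-2-S MLV PP (Wuhan-Hu-1, ΔC19); 48 h; Bright-Glo luminescence. Data normalised to S PP and bald PP wells.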

[21] = Primary qHTS to identify inhibitors of SARS-CoV-2 cell entry (AID 1645846); conditions: activity change, negative = inhibition: at 57.1 µM (top of the series) unless noted; also: nearly all actives have a fitted effect of over 45% in size
Method in brief: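 HEK293 cells stably expressing human ACE2, pre-treated 1 h with compound, then infected with MLV particles pseudotyped with Wuhan-Hu-1 spike (C-terminal 19-aa truncation). Luciferase luminescence after 48 h at 37 °C, normalised to spike PP and bald PP.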

[22] = VSVG counterscreen qHTS to identify inhibitors of SARS-CoV-2 cell entry (AID 1645847); also: potency is read from the fitted curve at half-maximal effect; nearly all actives have a fitted effect of over 65% in size
Method in brief: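 HEK293-ACE2 cells (Expi293F, human ACE2) pretreated 1 h with compound, then infected with MLV-based VSV-G pseudotyped particles for 48 h at 37 C; luciferase luminescence normalized to VSV-G PP and bald PP wells.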

[23] = biological target: Ubiquitin carboxyl-terminal hydrolase 1 (Homo sapiens) (UniProt O94782); experiment: Inhibitors of USP1/UAF1: Pilot qHTS (AID 504865; active = well fitted curve in the direction sought with a large enough effect; an effect the other way counts as inactive or inconclusive;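 also: rhodamine fluorescence freed from ubiquitin-rhodamine substrate followed over time; top concentration of the series differs between compounds; nearly all actives have a fitted effect of over 35% in size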)
Method in brief: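 USP1/UAF1 complex at 1 nM preincubated 15 min at room temperature with compound, then Ub-Rho substrate added at 150 nM final. Fluorescence (480/540 nm) read kinetically in 50 mM HEPES pH 7.8, 0.5 mM EDTA, 1 mM TCEP, 0.1 mg/ml BSA, 0.01% Tween-20.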

[24] = biological target: DNA dC->dU-editing enzyme APOBEC-3G (Homo sapiens) (UniProt Q9HC16); experiment: qHTS for inhibitors of Vif-A3G interactions: Validation (AID 588379; active = well fitted curve in the direction sought with a large enough effect; an effect the other way counts as inactive or inconclusive)
Method in brief: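 Yellow fluorescence (Ex 488, Em 500-530) of Vif-coexpressing HeLa A3G-eYFP cells, scanned by Acumen cytometer, reports blocked A3G degradation. Cells plated at 700/well overnight at 37 deg C before compound addition, then a further overnight compound incubation at 37 deg C.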

[25] = measured here: cell count channel max response
[26] = measured here: lipid channel max response

Sequence of Alpha-galactosidase (Coffea arabica) (Q42656 whole entry, looked up): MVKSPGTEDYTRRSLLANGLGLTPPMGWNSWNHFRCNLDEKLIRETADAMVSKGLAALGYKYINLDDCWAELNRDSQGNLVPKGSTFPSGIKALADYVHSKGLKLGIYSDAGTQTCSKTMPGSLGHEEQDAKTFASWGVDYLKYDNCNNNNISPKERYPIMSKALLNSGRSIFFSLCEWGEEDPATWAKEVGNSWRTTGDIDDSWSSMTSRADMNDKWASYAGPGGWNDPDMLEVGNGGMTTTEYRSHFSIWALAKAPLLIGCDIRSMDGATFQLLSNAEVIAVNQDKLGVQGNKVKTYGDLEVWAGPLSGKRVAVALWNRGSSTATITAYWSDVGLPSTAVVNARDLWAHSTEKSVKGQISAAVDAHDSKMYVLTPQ
Sequence of Nucleoprotein (Lymphocytic choriomeningitis virus (strain Armstrong)) (P09992 whole entry, looked up): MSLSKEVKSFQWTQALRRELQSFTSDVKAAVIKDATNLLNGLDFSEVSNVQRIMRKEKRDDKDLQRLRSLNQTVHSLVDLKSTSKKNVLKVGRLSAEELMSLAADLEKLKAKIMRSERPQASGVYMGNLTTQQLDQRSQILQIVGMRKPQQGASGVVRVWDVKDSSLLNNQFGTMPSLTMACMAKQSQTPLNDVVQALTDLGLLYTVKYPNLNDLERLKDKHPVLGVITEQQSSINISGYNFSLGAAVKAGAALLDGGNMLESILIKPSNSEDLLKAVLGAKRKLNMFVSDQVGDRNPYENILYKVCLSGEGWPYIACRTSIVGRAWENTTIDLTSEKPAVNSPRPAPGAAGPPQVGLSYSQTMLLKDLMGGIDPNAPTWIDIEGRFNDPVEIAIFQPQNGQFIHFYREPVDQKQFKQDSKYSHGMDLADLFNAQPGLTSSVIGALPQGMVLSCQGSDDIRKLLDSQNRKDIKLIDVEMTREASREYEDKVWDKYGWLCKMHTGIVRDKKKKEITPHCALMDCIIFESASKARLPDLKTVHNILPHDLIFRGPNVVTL
Sequence of Ubiquitin carboxyl-terminal hydrolase 1 (Homo sapiens) (O94782 whole entry, looked up): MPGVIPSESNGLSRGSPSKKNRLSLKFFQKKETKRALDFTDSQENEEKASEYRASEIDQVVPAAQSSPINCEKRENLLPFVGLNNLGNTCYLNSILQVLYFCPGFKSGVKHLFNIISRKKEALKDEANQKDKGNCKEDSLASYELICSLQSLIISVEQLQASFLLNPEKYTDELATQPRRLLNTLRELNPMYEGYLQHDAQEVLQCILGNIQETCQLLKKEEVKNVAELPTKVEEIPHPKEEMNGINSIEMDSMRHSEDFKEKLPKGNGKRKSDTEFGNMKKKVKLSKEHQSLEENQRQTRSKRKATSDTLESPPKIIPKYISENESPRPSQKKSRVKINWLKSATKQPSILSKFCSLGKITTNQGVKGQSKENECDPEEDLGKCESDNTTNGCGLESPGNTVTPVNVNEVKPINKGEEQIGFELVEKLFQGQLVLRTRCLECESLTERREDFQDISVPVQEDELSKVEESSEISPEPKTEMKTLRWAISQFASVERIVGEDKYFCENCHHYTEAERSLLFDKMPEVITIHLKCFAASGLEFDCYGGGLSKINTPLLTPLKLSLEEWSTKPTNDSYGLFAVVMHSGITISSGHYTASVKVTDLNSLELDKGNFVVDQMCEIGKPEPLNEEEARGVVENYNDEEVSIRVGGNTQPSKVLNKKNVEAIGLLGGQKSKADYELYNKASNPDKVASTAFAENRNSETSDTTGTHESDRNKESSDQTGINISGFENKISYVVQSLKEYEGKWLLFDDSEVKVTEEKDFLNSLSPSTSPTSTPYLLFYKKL
Sequence of Chromobox protein homolog 1 (Homo sapiens) (P83916 whole entry, looked up): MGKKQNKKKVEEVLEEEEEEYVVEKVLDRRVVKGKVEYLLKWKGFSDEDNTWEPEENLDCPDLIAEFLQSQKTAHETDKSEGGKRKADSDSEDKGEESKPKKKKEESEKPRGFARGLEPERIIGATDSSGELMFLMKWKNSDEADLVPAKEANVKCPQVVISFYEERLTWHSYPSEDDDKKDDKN
Sequence of RecQ-like DNA helicase BLM (Homo sapiens) (P54132 whole entry, looked up): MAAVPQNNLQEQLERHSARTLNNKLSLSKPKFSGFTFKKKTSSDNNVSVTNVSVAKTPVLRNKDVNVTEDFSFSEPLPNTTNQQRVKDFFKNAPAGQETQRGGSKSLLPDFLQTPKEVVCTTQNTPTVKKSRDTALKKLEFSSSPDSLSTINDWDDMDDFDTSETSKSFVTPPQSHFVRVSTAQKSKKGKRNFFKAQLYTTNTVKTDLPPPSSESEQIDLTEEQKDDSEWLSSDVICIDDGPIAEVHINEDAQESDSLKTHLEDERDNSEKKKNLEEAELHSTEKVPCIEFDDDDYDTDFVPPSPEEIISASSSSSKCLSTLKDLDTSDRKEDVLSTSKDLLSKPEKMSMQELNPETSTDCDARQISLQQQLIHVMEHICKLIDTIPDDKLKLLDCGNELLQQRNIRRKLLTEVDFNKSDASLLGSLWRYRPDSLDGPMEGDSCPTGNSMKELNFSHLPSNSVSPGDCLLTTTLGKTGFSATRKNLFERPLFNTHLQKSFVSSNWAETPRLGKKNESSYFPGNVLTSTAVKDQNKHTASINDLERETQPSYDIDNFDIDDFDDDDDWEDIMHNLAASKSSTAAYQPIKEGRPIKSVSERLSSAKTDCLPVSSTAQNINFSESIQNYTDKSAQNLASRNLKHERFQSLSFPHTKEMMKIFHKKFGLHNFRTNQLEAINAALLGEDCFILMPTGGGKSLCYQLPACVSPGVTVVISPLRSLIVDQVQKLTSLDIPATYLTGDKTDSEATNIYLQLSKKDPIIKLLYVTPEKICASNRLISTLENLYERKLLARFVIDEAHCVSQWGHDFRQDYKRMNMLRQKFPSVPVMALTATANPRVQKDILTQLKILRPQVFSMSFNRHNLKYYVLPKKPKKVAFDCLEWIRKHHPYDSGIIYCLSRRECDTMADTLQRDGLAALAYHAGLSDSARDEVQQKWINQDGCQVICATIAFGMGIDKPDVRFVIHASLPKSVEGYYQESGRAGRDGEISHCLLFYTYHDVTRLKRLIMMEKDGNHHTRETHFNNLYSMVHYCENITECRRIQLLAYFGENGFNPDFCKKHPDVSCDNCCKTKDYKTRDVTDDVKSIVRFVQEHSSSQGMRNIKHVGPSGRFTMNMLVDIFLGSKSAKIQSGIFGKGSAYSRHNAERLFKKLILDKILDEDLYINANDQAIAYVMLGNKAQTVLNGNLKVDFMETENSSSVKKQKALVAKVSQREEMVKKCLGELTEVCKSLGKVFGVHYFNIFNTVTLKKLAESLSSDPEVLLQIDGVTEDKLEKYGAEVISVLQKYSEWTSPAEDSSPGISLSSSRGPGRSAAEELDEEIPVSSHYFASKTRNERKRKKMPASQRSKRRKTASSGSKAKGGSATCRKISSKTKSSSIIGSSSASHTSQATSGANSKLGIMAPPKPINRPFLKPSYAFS
Sequence of D(1A) dopamine receptor (Homo sapiens) (P21728 whole entry, looked up): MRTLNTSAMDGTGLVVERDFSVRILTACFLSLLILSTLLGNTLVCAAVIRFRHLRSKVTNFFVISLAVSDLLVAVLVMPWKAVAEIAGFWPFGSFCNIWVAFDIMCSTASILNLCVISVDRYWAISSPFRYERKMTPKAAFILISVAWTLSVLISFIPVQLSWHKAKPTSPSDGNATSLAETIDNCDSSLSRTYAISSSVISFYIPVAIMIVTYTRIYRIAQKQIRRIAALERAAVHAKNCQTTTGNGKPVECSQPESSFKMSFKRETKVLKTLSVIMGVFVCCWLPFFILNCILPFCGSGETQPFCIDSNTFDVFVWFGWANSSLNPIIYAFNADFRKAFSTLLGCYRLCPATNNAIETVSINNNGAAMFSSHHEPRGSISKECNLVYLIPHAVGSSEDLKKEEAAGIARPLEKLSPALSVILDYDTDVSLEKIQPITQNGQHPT
Sequence of DNA dC->dU-editing enzyme APOBEC-3G (Homo sapiens) (Q9HC16 whole entry, looked up): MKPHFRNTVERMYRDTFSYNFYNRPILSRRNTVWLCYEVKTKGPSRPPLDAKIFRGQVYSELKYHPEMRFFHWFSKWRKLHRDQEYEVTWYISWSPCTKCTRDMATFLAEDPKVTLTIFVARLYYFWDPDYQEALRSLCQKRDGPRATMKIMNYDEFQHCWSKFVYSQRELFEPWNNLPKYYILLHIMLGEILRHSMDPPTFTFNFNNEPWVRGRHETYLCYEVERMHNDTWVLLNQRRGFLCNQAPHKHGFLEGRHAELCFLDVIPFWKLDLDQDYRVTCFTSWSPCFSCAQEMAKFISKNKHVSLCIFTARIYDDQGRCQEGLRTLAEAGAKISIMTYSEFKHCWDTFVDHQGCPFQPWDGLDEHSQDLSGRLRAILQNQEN
Sequence of Arylsulfatase A (Homo sapiens) (P15289 whole entry, looked up): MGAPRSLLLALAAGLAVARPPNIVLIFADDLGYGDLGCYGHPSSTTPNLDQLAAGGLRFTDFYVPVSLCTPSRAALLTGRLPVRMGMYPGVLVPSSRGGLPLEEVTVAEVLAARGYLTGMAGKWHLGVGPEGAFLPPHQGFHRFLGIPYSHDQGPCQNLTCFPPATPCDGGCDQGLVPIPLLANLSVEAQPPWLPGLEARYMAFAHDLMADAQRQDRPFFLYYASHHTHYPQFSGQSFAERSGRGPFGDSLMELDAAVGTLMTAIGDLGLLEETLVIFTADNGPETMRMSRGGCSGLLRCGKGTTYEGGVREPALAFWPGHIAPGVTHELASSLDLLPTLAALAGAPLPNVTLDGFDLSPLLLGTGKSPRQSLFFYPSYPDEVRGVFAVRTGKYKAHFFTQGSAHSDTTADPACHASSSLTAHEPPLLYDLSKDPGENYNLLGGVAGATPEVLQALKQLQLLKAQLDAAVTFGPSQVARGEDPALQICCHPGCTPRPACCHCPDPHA

Structure (SMILES): Cc1ccc(C(C)(O)c2nc3ccccc3s2)c(C)c1 (stereo not drawn)
- Potency [1]: inactive
- Potency [2]: inactive
- Potency [3]: inactive
- Potency [4]: inactive
- Potency [5]: inactive

Structure (SMILES): CNCC[C@H](Oc1ccc(C(F)(F)F)cc1)c1ccccc1
- Potency [6]: 12.6 µM (active) and 10 µM (active)
- outcome [7]: inactive
- outcome [8]: inactive
- activity change, negative = inhibition ([9]; at 25.7 µM (top of the series)): -1.04% (inactive)
- max response [9, 25]: 11.3%
- max response [9, 26]: 10.4%
- Potency [10]: 12.6 µM (active)
- Potency [11]: 4.47 µM (active)
- Potency [12]: inactive
- outcome [13]: inactive
- Potency [14]: inactive
- Potency [15]: inactive
- outcome [16]: inactive
- outcome [17]: inactive
- Potency [18]: 14.1 µM (active)
- Potency [19]: inactive
- Potency [1]: inactive
- Potency [2]: inactive
- Potency [3]: inactive
- Potency [4]: inactive

Structure (SMILES): O=C(O)Cc1cccc(OCCCN(Cc2cccc(C(F)(F)F)c2Cl)CC(c2ccccc2)c2ccccc2)c1
- Potency [1]: inactive
- Potency [2]: inactive
- Potency [3]: inactive
- Potency [4]: inactive
- Potency [5]: inactive

Structure (SMILES): CC[C@@]1([C@@H]2O[C@@H]([C@H]3O[C@@](O)(CO)[C@H](C)C[C@H]3C)C[C@H]2C)CC[C@H]([C@]2(C)CC[C@]3(C[C@H](O)[C@@H](C)[C@@H]([C@@H](C)[C@@H](OC)[C@H](C)C(=O)O)O3)O2)O1
- Potency [1]: 0.376 µM (active)
- Potency [2]: 3.35 µM (active)
- Potency [3]: 4.21 µM (active)
- Potency [4]: 1.06 µM (active)
- Potency [5]: inactive

Structure (SMILES): N#CC1(c2cccc(C(=O)Nc3cc(Oc4ccc5nc(NC(=O)C6CC6)sc5n4)ccc3F)c2Cl)CC1
- Potency [1]: inactive
- Potency [2]: inactive
- Potency [3]: inactive
- Potency [4]: inactive
- Potency [20]: 2.71 µM (active)
- Potency [5]: inactive
- activity change, negative = inhibition [21]: -79.3%
- Potency [22]: 0.304 µM (active)

Structure (SMILES): CC(C)c1cnn2c(NCc3ccccc3)cc(N[C@@H](CO)[C@H](O)CO)nc12
- Potency [1]: 2.43 µM (active)
- Potency [2]: 0.485 µM (active)
- Potency [3]: 0.685 µM (active)
- Potency [4]: 1.72 µM (active)
- Potency [20]: 0.607 µM (active)
- Potency [5]: inactive
- activity change, negative = inhibition [21]: -93.9%
- Potency [22]: 0.482 µM (active)

Structure (SMILES): CN[C@@H](Cc1c[nH]c2ccccc12)C(=O)O
- activity change, negative = inhibition ([9]; at 57.5 µM (top of the series)): 2.25% (inactive)
- max response [9, 25]: -7.03%
- max response [9, 26]: 3.12%
- Potency [23]: inactive
- Potency [24]: inactive
- Potency [1]: inactive
- Potency [2]: inactive
- Potency [3]: inactive
- Potency [4]: inactive

Structure (SMILES): CC(C)c1cc(C(C)C)c(CC(=O)NS(=O)(=O)Oc2c(C(C)C)cccc2C(C)C)c(C(C)C)c1
- Potency [1]: inactive
- Potency [2]: inactive
- Potency [3]: inactive
- Potency [4]: inactive
- Potency [5]: inactive

Structure (SMILES): O=C1NCCc2[nH]c(-c3ccncc3)cc21
- Potency [1]: 21.7 µM (active)
- Potency [2]: 6.85 µM (active)
- Potency [3]: 6.11 µM (active)
- Potency [4]: 10.9 µM (active)
- Potency [20]: 9.61 µM (active)
- Potency [5]: inactive
- activity change, negative = inhibition [21]: -95%
- Potency [22]: 9.61 µM (active)
